Compounds with a hit are over-represented: about 3.7% of the library has one in this group of screens.
tim23-1 inh: tim23-1 yeast growth inhibition; S. cerevisiae tim23-1 growth, BacTiter-Glo luminescence, 24 h; inhibition, % at 20 µM; hit rate 1.3% among 330,000;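 active = growth inhibition of the mutant yeast at or above 50%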;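 also: temperature-sensitive mutant grown at 25 °C; plate controls were DMSO-treated mutant yeast for no effect and medium wells lacking yeast for full effect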
TIM10 inh: growth inhibitors of TIM10 yeast strain; S. cerevisiae TIM10 strain growth, BacTiter-Glo luminescence, 24 h; inhibition, % at 10 µM; hit rate 1.4% among 330,000; AID 463195;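 active = inhibition of 40% or more at the single tested concentration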;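 also: wild-type TIM10 isogenic control strain grown at permissive 25 °C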
tim10-1 inh: growth inhibitors of tim10-1 mutant yeast; S. cerevisiae tim10-1 ts strain growth, BacTiter-Glo, 24 h; inhibition, % at 20 µM; hit rate 2.2% among 330,000; AID 463190;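 active = inhibition of at least 40%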;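 also: mutant grown at 25 °C; 0% = DMSO wells with yeast and 100% = wells holding no yeast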
PfHsp90 set2: growth inhibition of yeast expressing Plasmodium Hsp90; S. cerevisiae expressing PfHsp90, BacTiter-Glo ATP, 48 h; yeast lacking PDR1 and PDR3 efflux regulators; inhibition, % at 9.4 µM; hit rate 0.32% among 310,000; AID 504621;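 active = every replicate shows inhibition above about 80%, whatever the replicate mean, limit read from the data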;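 also: 0% = DMSO neutral controls and 100% = 20 µM radicicol positive controls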
NALP3 yeast inh: blocks the NALP3 inflammasome reconstituted in yeast. inhibition, % at 10 µM. Yeast reconstituted NLRP3/ASC/caspase-1, beta-gal luminescence, 24 h. AID 2825. hit rate 0.39% among 330,000;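 active = inhibition of 50% or more; inactive = inhibition below 50%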;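 also: plate controls were induced DMSO wells for no effect and uninduced yeast grown without galactose for full effect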
tim10-1 confirm: tim10-1 yeast growth inhibition, confirmed | hit rate 56% among 7,400 | shares compounds with tim10-1 inh | S. cerevisiae tim10-1 ts strain growth, BacTiter-Glo, 24 h | inhibition, % at 20 µM | AID 463213;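 active = inhibition of yeast growth at or above a set limit in either of two repeat tests at 20 µM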;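 also: tim10-1 mutant grown at permissive 25 °C to find synthetic lethal compounds; 0% = DMSO yeast wells and 100% = medium wells without yeast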
TIM10 conf: TIM10 yeast growth inhibition, confirmed; shares compounds with TIM10 inh; S. cerevisiae tim10 strain growth, BacTiter-Glo luminescence, 24 h; inhibition, % at 10 µM; hit rate 63% among 4,600; AID 463215;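 active = inhibition of yeast growth at or above a set limit in either of two replicates at 10 µM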;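 also: this counterscreen used the strain with wild-type TIM10; 0% = yeast with DMSO and 100% = medium wells lacking yeast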
tim23-1 confirm: confirmation of tim23-1 mutant yeast growth inhibitors. hit rate 83% among 4,400. AID 463218. S. cerevisiae tim23-1 growth, BacTiter-Glo luminescence, 24 h. inhibition, % at 20 µM. shares compounds with tim23-1 inh;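 active = inhibition above about 39% in either of two replicate wells at 20 µM, limit read from the data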;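 also: temperature-sensitive tim23-1 mutant grown at 25 °C; 0% = DMSO wells with yeast and 100% = medium wells without yeast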
The depositor's hits bear a star; x = no result given.

SMILES	tim23-1 inh	TIM10 inh	tim10-1 inh	PfHsp90 set2	NALP3 yeast inh	tim10-1 confirm	TIM10 conf	tim23-1 confirm
COc1ccc(OC)c(NC(=S)NCc2ccccc2OC)c1	27	15	23	-3	17	x	x	x
COCCCNC(=O)CN(CCc1ccccc1)S(=O)(=O)c1ccc(C)cc1	29	21	25	-1	5	x	x	x
CCNc1nc(CN2CCCCC2)nc2scc(-c3ccccc3)c12	-12	14	8	5	0	x	x	x
COc1ccc(-c2cc(C(=O)N3CCCCCC3)c3ccccc3n2)c(OC)c1	54*	22	42*	9	10	22	x	48*
COc1cccc(-c2sc3ccc(OC)cc3c2-c2ccc(OCCN3CCCC3)cc2)c1	70*	12	40*	6	x	38*	x	46*
Cc1cc(C)c(NC(=O)CSc2nc3ccccc3c(=O)n2CCCN2CCOCC2)c(C)c1	12	4	-2	-17	-2	x	x	x
COCCN(C(=O)CCl)C(C(=O)NC1CCCCC1)c1ccccc1C (stereo unspecified)	50*	47*	55*	-1	11	44*	5	53*
COc1ccc2c(c1OC)C(=O)OC2Nc1nc(-c2cc3cc(Br)ccc3oc2=O)cs1 (stereo unspecified)	40	58*	49*	1	43	61*	71*	x
COc1ccc(CNC(=O)C2CC(O)CN2C(=O)Nc2ccccc2)cc1 (stereo unspecified)	5	-2	-9	-8	17	x	x	x
Cc1cccc(/C(N)=N/OC(=O)CCC2CCCCC2)c1	64*	62*	50*	-20	-20	56*	75*	72*
COc1ccc2c(c1)NC(c1cc(Cl)cc(Cl)c1O)c1cccn1-2 (stereo unspecified)	1	16	1	-19	14	x	x	x
Cc1cc(Cl)ccc1OCC(=O)Nc1nc(-c2cccs2)cs1	22	43*	49*	-24	14	41*	-16	x
CCC(=O)Oc1oc(-c2ccccc2)nc1C=Nc1ccccc1OC	53*	40	50*	3	-11	36*	x	70*
OCCC1CN(Cc2cccn2-c2ccccn2)CCN1Cc1ccccc1 (stereo unspecified)	8	-12	-10	15	5	x	x	x
O=C(NCc1cccc(Cl)c1)c1cnn2c1NC(c1ccco1)CC2C(F)(F)F (stereo unspecified)	26	24	26	18	20	x	x	x
CCOc1cc(/C=C2/C(=O)ON=C2C)ccc1OCc1ccccc1F	58*	24	52*	6	32	25	x	52*
Cc1ccc(C(=O)Nc2nnc(C3CCCCC3)s2)o1	52*	24	46*	9	18	35*	x	45*
COC(=O)Cn1cc(S(=O)(=O)NCc2ccc(C)cc2)c2cc([N+](=O)[O-])ccc21	-9	-7	0	2	12	x	x	x
Cc1ccc(-c2cn(-c3ccccc3)c(=S)[nH]2)cc1C	52*	48*	47*	-4	37	21	42*	49*
Cc1cc(OCC(=O)O/N=C(\N)c2ccccc2)cc(C)c1Cl	73*	36	64*	25	5	49*	x	80*
CC(OC(=O)C1=COCCO1)C(=O)Nc1ccc(Cl)cn1 (stereo unspecified)	-1	5	-5	25	15	x	x	x
Cc1ccc(Nc2nc3ccc(Cl)cc3n3cnnc23)cc1F	51*	13	63*	16	18	20	x	20
O=C(N/N=C/C(Br)=C/c1ccccc1)c1ccncc1	28	13	25	9	20	x	x	x
Cc1ccc(-c2cc3nc(C)cc(NCc4ccco4)n3n2)cc1	58*	29	41*	3	22	38*	x	55*
COC(=O)CCC(=O)Nc1ccc(S(=O)(=O)Nc2nc(C)cc(C)n2)cc1	5	-15	-16	-10	13	x	x	x
SMILES	tim23-1 inh	TIM10 inh	tim10-1 inh	PfHsp90 set2	NALP3 yeast inh	tim10-1 confirm	TIM10 conf	tim23-1 confirm
O=C(NC1CCCC(C(F)(F)F)C1)c1ccc([N+](=O)[O-])o1 (stereo unspecified)	45	33	31	7	16	x	x	x
CCN1/C(=C/c2ccc3ccccc3[n+]2CC)C=Cc2ccccc21	85*	52*	74*	26	39	75*	20	67*
O=Nc1c(-c2ccccc2)cc2ccccn12	66*	49*	50*	-41	32	43*	29*	63*
CCc1nc2sc3ccccc3c(=O)c2c(=O)n1Cc1ccc(OC)cc1	53*	17	40*	8	31	31*	x	41*
CCCSc1ncnc2[nH]ncc12	x	x	x	16	x	x	x	x
CC1=NNC(=O)/C1=C\c1cn(-c2ccccc2)nc1-c1ccc(Cl)cc1	89*	89*	83*	0	34	71*	89*	68*
FC(F)(F)c1cccc(-n2cc(-c3ccccc3)[nH]c2=S)c1	56*	35	48*	14	27	35*	x	50*
CN(C(=O)CS(=O)(=O)c1cn(CC(=O)N2CCCC2)c2ccccc12)c1ccccc1	-4	-2	-19	3	11	x	x	x
O=C(c1cc(COc2ccc(F)cc2Cl)on1)N1CCCCCCC1	51*	14	41*	5	22	16	x	42*
CSCCC(NS(=O)(=O)c1ccc2c(c1)oc(=O)n2C)C(=O)NCc1ccc(C)cc1 (stereo unspecified)	-14	-12	7	-2	8	x	x	x
CCOC(=O)Cc1nn(Cc2nc(-c3ccc(C)cc3)cs2)c(=O)c2ccccc12	1	17	11	-5	14	x	x	x
Cc1oc2ccc(O)cc2c1C(=O)c1ccc(Cl)cc1	23	5	31	-6	2	x	x	x
CC(=O)Oc1oc(-c2ccccc2)nc1C=Nc1ccccc1	77*	41*	53*	-7	12	49*	44*	76*
Cc1nc(Nc2ccccc2F)c2oc3ccccc3c2n1	31	6	38	-9	20	x	x	x
CCOC(=O)c1cc(NC(=O)Nc2ccccc2Cl)c(C)nc1C	7	21	31	-85	24	x	x	x
CCN(CC)CCN1C(=O)c2ccccc2NC1c1ccc(C)cc1 (stereo unspecified)	17	-7	8	x	-2	x	x	x
CCCCCC(NC(=O)C1CCN(C(=O)[C@@H](NS(=O)(=O)c2ccc(C)cc2)C(C)C)CC1)C(=O)O (stereo partly specified)	-6	0	-6	10	1	x	x	x
NC(=NC(=O)c1ccc(OCC(F)(F)F)nc1)c1ccc(Cl)cc1	56*	18	68*	-4	14	48*	x	42*
Cc1cccc(/C(N)=N/OC(=O)c2ccoc2C)c1	67*	55*	44*	-48	12	55*	39*	50*

Bioassay records: PubChem BioAssay, several laboratories
